PubChem BioAssay AID1159580 (chemical genetic matrix, 2015)
Where “and” joins values, the source holds several entries; their conditions need not be identical. Identical values can stand only once. The campaign covered roughly 5,500 compounds. About 2,000 (36%) were called active. Not shown: some 18% with an inconclusive outcome. Rule as the data show it: active = normalized growth mostly below about 0.91 (no sharp cut-off); inconclusive = no clear call, values can overlap the other calls; inactive = mostly above about 0.92. The list shows a part of the results.

Test: chemical genetic growth profiling, strain panel (AID 1159580);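 also: tested at 20 µM; growth read once vehicle control cultures reached saturation at 30 °C; 1 = growth at the plate median or of vehicle wells; lower values mean less growth of the strain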
Details: S. cerevisiae deletion strains, growth OD

Measured: normalized growth

CCC(=O)O[C@H]1CCC2C3CCC4=CC(=O)CC[C@]4(C)C3CC[C@@]21C (some centres not stated)
0.889 (active) and 0.906 (inactive): locus YHR030C, strain SLT2, stronger effect = lower value
0.724 (active) and 0.95 (inactive): locus YJL095W, strain BCK1, stronger effect = lower value
inactive: locus YAL021C, strain ccr4, stronger effect = lower value 0.979 | locus YAL026C, strain drs2, stronger effect = lower value 0.959 | locus YBR171W, strain sec66, stronger effect = lower value 0.925 | locus YBR229C, strain ROT2, stronger effect = lower value 0.969 | locus YBR231C, strain swc5, stronger effect = lower value 0.952 | locus YBR279W, strain paf1, stronger effect = lower value 0.959 | locus YCL069W, strain vba3, stronger effect = lower value 0.962 | locus YCR088W, strain abp1, stronger effect = lower value 0.957 | locus YDL005C, strain med2, stronger effect = lower value 0.949 | locus YDL035C, strain GPR1, stronger effect = lower value 0.892 | locus YDL040C, strain nat1, stronger effect = lower value 0.946 | locus YDL101C, strain DUN1, stronger effect = lower value 0.95 | locus YDL185W, strain tfp1, stronger effect = lower value 1 | locus YDL192W, strain arf1, stronger effect = lower value 0.985 | locus YDR001C, strain nth1, stronger effect = lower value 0.962 | locus YDR069C, strain doa4, stronger effect = lower value 0.924 | locus YDR101C, strain arx1, stronger effect = lower value 0.957 | locus YDR195W, strain ref2 0.993 | locus YDR297W, strain sur2, stronger effect = lower value 0.968 | locus YDR334W, strain swr1, stronger effect = lower value 0.952 | locus YDR335W, strain msn5, stronger effect = lower value 0.934 | locus YDR388W, stronger effect = lower value 0.981 | locus YEL003W, strain gim4, stronger effect = lower value 0.943 | locus YEL037C, strain rad23, stronger effect = lower value 0.96 | locus YEL061C, strain CIN8 (second series), stronger effect = lower value 0.968 | locus YEL061C, strain CIN8, stronger effect = lower value 0.933 | locus YER015W, strain faa2, stronger effect = lower value 0.954 | locus YER110C, stronger effect = lower value 0.998 | locus YER111C, strain swi4, stronger effect = lower value 0.928 | locus YER167W, strain BCK2, stronger effect = lower value 0.909 | locus YFR010W, strain ubp6, stronger effect = lower value 0.992 | locus YGL078C, strain dbp3, stronger effect = lower value 0.984 | locus YGL167C, strain pmr1, stronger effect = lower value 0.928 | locus YGL227W, strain vid30, stronger effect = lower value 0.949 | locus YGL240W, strain doc1, stronger effect = lower value 0.928 | locus YGL248W, strain PDE1, stronger effect = lower value 0.916 | locus YGR135W, strain pre9, stronger effect = lower value 0.969 | locus YGR229C, strain SMI1, stronger effect = lower value 0.821 | locus YGR252W, strain gcn5, stronger effect = lower value 0.872 | locus YHR013C, strain ard1, stronger effect = lower value 1.02 | locus YHR027C, strain rpn1, stronger effect = lower value 0.967 | locus YHR079C, strain IRE1 (second series), stronger effect = lower value 0.981 | locus YHR079C, strain IRE1, stronger effect = lower value 0.896 | locus YHR094C, strain hxt1, stronger effect = lower value 0.982 | locus YHR129C, strain ARP1, stronger effect = lower value 0.943 | locus YHR200W, strain rpn10, stronger effect = lower value 0.943 | locus YIL066C, strain RNR3, stronger effect = lower value 0.878 | locus YIL073C, strain SPO22, stronger effect = lower value 0.807 | locus YIL125W, strain kgd1, stronger effect = lower value 0.975 | locus YIR030C, strain dcg1, stronger effect = lower value 0.991 | locus YJL092W, strain hpr5, stronger effect = lower value 0.929 | locus YJL115W, strain asf1, stronger effect = lower value 0.945 | locus YJL134W, strain LCB3, stronger effect = lower value 0.978 | locus YJL154C, strain vps35, stronger effect = lower value 0.943 | locus YJL168C, strain set2, stronger effect = lower value 0.983 | locus YJL187C, strain SWE1 (second series), stronger effect = lower value 0.951 | locus YJR043C, strain POL32, stronger effect = lower value 0.928
active: locus YAL013W, strain DEP1, stronger effect = lower value 0.792 | locus YAL030W, strain snc1, stronger effect = lower value 0.924 | locus YBL061C, strain skt5, stronger effect = lower value 0.866 | locus YBR009C, strain hhf1, stronger effect = lower value 0.883 | locus YBR021W, strain FUR4, stronger effect = lower value 0.782 | locus YBR023C, strain chs3, stronger effect = lower value 0.868 | locus YCL011C, strain gbp2, stronger effect = lower value 0.843 | locus YCL016C, strain dcc1, stronger effect = lower value 0.905 | locus YCL029C, strain bik1, stronger effect = lower value 0.857 | locus YDL074C, strain BRE1, stronger effect = lower value 0.76 | locus YDR137W, strain rgp1, stronger effect = lower value 0.689 | locus YDR159W, strain sac3, stronger effect = lower value 0.796 | locus YDR162C, strain NBP2, stronger effect = lower value 0.808 | locus YDR318W, strain mcm21, stronger effect = lower value 0.901 | locus YDR392W, strain spt3, stronger effect = lower value 0.213 | locus YDR502C, strain sam2, stronger effect = lower value 0.919 | locus YER016W, strain bim1, stronger effect = lower value 0.879 | locus YER155C, strain BEM2 (second series), stronger effect = lower value 0.777 | locus YER155C, strain BEM2, stronger effect = lower value 0.873 | locus YGL086W, strain mad1, stronger effect = lower value 0.873 | locus YGL173C, strain kem1, stronger effect = lower value 0.887 | locus YGL253W, strain hxk2, stronger effect = lower value 0.872 | locus YHR142W, strain chs7, stronger effect = lower value 0.737 | locus YJL095W, strain BCK1 (second series), stronger effect = lower value 0.77 | locus YJL129C, strain trk1, stronger effect = lower value 0.781 | locus YJL164C, strain tpk1, stronger effect = lower value 0.893 | locus YJL166W, strain qcr8, stronger effect = lower value 0.865 | locus YJL187C, strain SWE1, stronger effect = lower value 0.907
